# Source: PubChem (several laboratories)
# Most compounds without a hit are left out; they make up all but 1.3% or so of the library.
# NPR2 activator – GC-B (human) receptor activation. P20594. 370,000 compounds, 0.11% hits. AID 1920062. HEK293-GC-B cells, CNP EC30, cGMP TR-FRET; 0% at EC30 CNP, 100% saturating CNP. activation, % at 10 µM;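 active means activation at 10 µM reaching about 35% in either raw or pattern-adjusted values, limit read from the data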
# ADAM17 inh – inhibits human ADAM17 | P78536 | inhibition, % at 6.95 µM | AID 720648 | recombinant ADAM17, EDANS/DABCYL FRET peptide cleavage | 370,000 compounds, 0.83% hits;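 active means inhibition above the mean of compounds lying between control limits plus 3 SD, set per campaign, cut at about 8.5% in these data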;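 further: 0% = DMSO-only wells as the low control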
# ADAM10 inh – inhibitors of human ADAM10; O14672; recombinant ADAM10, EDANS/DABCYL FRET peptide cleavage, 3 h; inhibition, % at 7 µM; 370,000 compounds, 0.62% hits; AID 720582;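 active means inhibition above a per-campaign cutoff equal to the mean of compounds falling between control-based bounds plus 3 SD, cut at about 20% in these data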;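 further: 0% = DMSO wells while the 100% control is not disclosed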
# NPR1 activator – GC-A (human) enzyme activation | activation, % at 10 µM | 370,000 compounds, 0.14% hits | HEK293 GC-A cells, cGMP TR-FRET, EC30 ANP; 0% at EC30 ANP, 100% saturating ANP | P16066; in the data active means activation above about 40%
# Target sequence (P16066 whole entry, looked up): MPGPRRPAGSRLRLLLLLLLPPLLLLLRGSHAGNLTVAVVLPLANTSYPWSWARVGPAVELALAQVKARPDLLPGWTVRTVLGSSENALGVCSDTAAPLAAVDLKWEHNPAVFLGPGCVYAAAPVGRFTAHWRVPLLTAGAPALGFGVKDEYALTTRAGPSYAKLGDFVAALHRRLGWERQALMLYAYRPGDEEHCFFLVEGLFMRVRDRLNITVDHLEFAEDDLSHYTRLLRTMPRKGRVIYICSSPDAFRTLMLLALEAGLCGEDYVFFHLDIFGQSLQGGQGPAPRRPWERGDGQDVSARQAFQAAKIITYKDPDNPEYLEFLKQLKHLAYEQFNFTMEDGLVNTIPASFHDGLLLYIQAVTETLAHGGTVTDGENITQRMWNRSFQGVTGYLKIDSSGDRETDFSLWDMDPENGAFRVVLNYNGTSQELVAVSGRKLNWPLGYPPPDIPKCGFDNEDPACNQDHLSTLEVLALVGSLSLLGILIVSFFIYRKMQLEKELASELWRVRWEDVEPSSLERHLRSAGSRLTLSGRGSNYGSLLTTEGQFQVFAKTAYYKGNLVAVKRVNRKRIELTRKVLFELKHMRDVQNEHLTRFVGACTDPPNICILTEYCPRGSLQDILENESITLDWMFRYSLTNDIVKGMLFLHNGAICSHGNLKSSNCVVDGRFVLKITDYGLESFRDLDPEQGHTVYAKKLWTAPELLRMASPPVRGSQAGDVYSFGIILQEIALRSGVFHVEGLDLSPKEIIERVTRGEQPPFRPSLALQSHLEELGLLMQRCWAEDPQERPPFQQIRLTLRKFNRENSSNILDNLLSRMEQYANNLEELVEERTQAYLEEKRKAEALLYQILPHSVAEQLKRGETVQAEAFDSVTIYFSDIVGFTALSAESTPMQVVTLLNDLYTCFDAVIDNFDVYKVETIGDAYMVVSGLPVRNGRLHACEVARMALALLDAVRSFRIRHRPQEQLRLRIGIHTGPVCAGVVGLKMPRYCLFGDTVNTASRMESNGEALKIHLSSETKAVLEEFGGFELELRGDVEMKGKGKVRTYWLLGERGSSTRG
# ADAM10 confirm – confirmation of inhibitors of human ADAM10. AID 743208. ADAM10 QFRET peptide cleavage, EDANS fluorescence. inhibition, % at 6.95 µM. 2,100 compounds, 1% hits. shares compounds with ADAM10 inh;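 active means inhibition above about 20% chosen separately for each screening run, limit read from the data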;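 further: 0% = DMSO wells and 100% = marimastat wells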
# ADAM17 ctr – ADAM17 inhibition, counter-screen for ADAM10 exosite hits | shares compounds with ADAM10 inh | ADAM17 QFRET peptide cleavage, EDANS fluorescence | inhibition, % at 6.95 µM | 2,100 compounds, 0.5% hits;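 active means mean triplicate inhibition above the solvent-only control wells' mean plus 3 SD, cut at about 12% in these data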;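 further: 0% = DMSO wells and 100% = marimastat wells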
# Starred values were filed as active, the others as inactive; · = no result given.
SMILES,NPR2 activator,ADAM17 inh,ADAM10 inh,NPR1 activator,ADAM10 confirm,ADAM17 ctr
Cc1ccc(S(=O)(=O)N2C[C@H]3N(C(=O)OC(C)C)N(C(=O)OC(C)C)C[C@H](OC(=O)NC4CCCC4)[C@@]3(O)C2)cc1,2.5,-1.4,-4.1,0.5,·,·
CC(=O)c1cccc(-c2ccnc3c2CC(C(=O)Nc2ccc(Cl)c(C(F)(F)F)c2)O3)c1 (centres undefined),-6.2,8.1,26.2*,-3.6,4.3,2.2
CCOc1cc(/C=C/c2ccc3cccc([N+](=O)[O-])c3n2)ccc1OCC(=O)N(C)C,2.9,-2.0,2.1,2.4,·,·
O=c1c(Cc2ccc(Cl)cc2)c(O)ccn1Cc1cccc(Cl)c1,2.6,-1.7,3.2,-4.2,·,·
O=c1c2ccccc2c(-c2cccc(C(F)(F)F)c2)nn1-c1ccccc1,0.0,1.6,1.9,-3.1,·,·
COc1ccc(NS(=O)(=O)c2cccc(NC(=O)c3ccc(Cl)nc3)c2)cc1,-15.4,7.4,6.1,-16.6,·,·
CCOC(=O)[C@]12CCC=C1N(Cc1ccco1)C(=O)[C@H](CC(=O)N1CCN(C(=O)C3CC3)CC1)C2,-2.5,0.2,-7.2,1.6,·,·
CCOc1ccc(Cl)cc1-c1cc(C(=O)Nc2cc(OC)c(OC)c(OC)c2)[nH]n1,23.1,7.0,20.2*,20.5,7.2,1.5
COc1ccccc1N1CCN(C(=O)Cn2c(=O)oc3cc(S(=O)(=O)N4CCCC4)ccc32)CC1,4.7,1.2,-9.3,1.9,·,·
COc1ccc(-c2cn[nH]c2-c2ccc(OCc3ccccc3)cc2O)cc1,1.0,6.7,20.5*,3.6,13.5,4.7
O=C1C[C@H](c2ccc3ccccc3c2)N=C2N1/C(=C\c1ccccc1)[C@@H](c1ccccc1C(F)(F)F)N2Cc1ccc2c(c1)OCO2,6.0,3.5,2.4,-0.5,·,·
CS(=O)(=O)N1CCCCC1c1cc(C(=O)Nc2ccccc2)no1 (centres undefined),-4.1,3.5,4.5,0.6,·,·
O=C1OCCN1C(=O)[C@H]1[C@H](c2ccc([N+](=O)[O-])cc2)C(c2cccc(Cl)c2)=NN1c1ccc(Br)cc1,-6.4,5.7,23.6*,1.1,14.2,5.1
O=[N+]([O-])c1cc(S(=O)(=O)N2CCCC2)ccc1O,2.2,1.6,7.7,-1.8,·,·
COc1ccc(NC(=O)c2cc(-c3cc(C)cc(F)c3)n[nH]2)cc1OC,1.4,8.5,26.3*,1.1,0.2,0.3
S=c1[nH]cc(-c2ccccc2)n1-c1ccccc1,-1.5,10.6*,22.8*,-0.9,-2.2,0.3
Cc1cc(C)cc(NC(=O)O[C@@H]2CC[C@@]34CCCN3C(=O)CCC[C@H]4C2)c1,-4.6,-2.1,7.7,1.6,·,·
CCN1C(=O)[C@H]2[C@@H](c3ccc(-c4cccc(Cl)c4)cc3)N[C@@](C)(C(=O)OC)[C@H]2C1=O,-3.5,5.5,23.5*,1.2,-0.6,-0.1
OCCCn1c(CCNc2nc(-c3ccc(F)cc3)cs2)nc2cc(C(F)(F)F)ccc21,-18.0,6.5,21.2*,-4.2,5.1,0.9
O=C(NCc1cccs1)c1cc(-c2ccccc2)nc2ccccc12,-1.0,2.0,-13.0,3.5,·,·
O=S(=O)(c1ccc(OC(F)(F)F)cc1)N1CCC(O)(c2cccc(C(F)(F)F)c2)CC1,9.8,6.8,20.7*,-1.0,4.5,0.6
O=C(COc1ccc(-c2nnco2)cc1)Nc1c(F)cccc1F,-3.4,-0.1,84.3*,1.5,-1.2,-0.1
Fc1ccccc1-c1n[nH]c(=S)n1N=Cc1ccc(OCc2ccccc2)cc1,1.4,8.2,24.9*,-2.9,6.3,1.7
COC(=O)c1ccc(NCc2c(O)ccc(O)c2Br)cc1Cl,-3.4,17.1*,40.6*,3.8,4.0,1.2
O=C(NC(=S)NCc1ccccc1)c1ccccc1F,6.1,-3.2,-8.9,0.6,·,·
SMILES,NPR2 activator,ADAM17 inh,ADAM10 inh,NPR1 activator,ADAM10 confirm,ADAM17 ctr
COc1cccc(-c2cc(C(F)(F)F)n3ncc(C(=O)NCC4CCCO4)c3n2)c1 (centres undefined),45.7*,-6.5,-21.0,35.2,·,·
CC12CCC(=O)N1C(C(=O)Nc1nc(-c3ccc(F)c(F)c3)cs1)CS2 (centres undefined),2.5,-6.0,-9.9,42.9*,·,·
Cc1ccc(C)c(OCC(=O)Nc2ccc3c(c2)OCO3)c1C,-5.3,7.4,20.5*,0.9,1.0,0.5
CC(=O)c1ccc(NC(=O)Nc2ccc(NS(=O)(=O)c3ccc(C)cc3)cc2)cc1,-11.0,6.9,23.9*,-3.4,5.5,0.8
Cc1[nH]c2ccccc2c1C(=O)c1c(N)[nH]c(C(=O)c2ccccc2)c1-c1ccc(Cl)cc1,-11.2,5.3,20.6*,-7.4,7.8,2.2
COc1ccc(-c2coc3cc(OC(C)=O)ccc3c2=S)cc1,-1.4,-78.5,-265.1,6.2,·,·
Cc1ccc(S(C)(=O)=O)cc1C(=O)NC(C)C1CC2CCC1C2 (centres undefined),0.7,-1.9,-5.4,3.9,·,·
CCOc1ccc(C2/C(=C(\O)c3ccc4c(c3)OCCO4)C(=O)C(=O)N2CCCn2ccnc2)cc1OC (centres undefined),1.0,-1.8,4.6,0.0,·,·
COCCCn1c(SCC(=O)NC2CCCCC2)nnc1-c1ccco1,0.8,0.1,4.1,2.1,·,·
Cc1ccc(Oc2ccc(-c3nc(N)nc(N)n3)cc2)cc1C,-1.4,5.2,19.8*,0.3,2.5,1.0
CC1C(=O)N(Cc2cn(CC3CCCCC3)nn2)CCS(=O)(=O)N1Cc1ccc(-c2cccc(CO)c2)cc1 (centres undefined),-5.2,4.6,3.4,-1.3,·,·
CCCCN1CC(=O)N2[C@@H]3c4cc(OC)ccc4OC[C@@H]3[C@H](C(=O)OCC)[C@]2(C)C1=O,-2.1,-0.9,-14.2,-0.8,·,·
Cc1ccc(C(=O)c2ccccc2C(=O)OCC(=O)Nc2cccc([N+](=O)[O-])c2)cc1,-2.2,6.6,27.1*,4.5,6.2,1.2
C=CCC[C@@H](Cc1ccc(F)cc1)C(=O)OC[C@@H](Cc1c[nH]c2ccccc12)NC(=O)[C@@H](CC=C)CC(=O)N[C@@H](CO)Cc1ccccc1,-2.1,5.3,17.2,0.7,·,·
Cc1ccc(-n2c(COc3ccccc3)nnc2SCC(=O)Nc2ccc3c(c2)OCO3)cc1,-4.5,8.4,19.8*,-7.4,4.0,1.5
O=S(=O)(NCC(Nc1ccc(Cl)cc1)c1ccccc1)c1ccc(Cl)cc1 (centres undefined),-3.2,6.9,22.7*,-13.7,12.4,4.5
Nn1c(SCC(=O)Nc2nccs2)nnc1-c1cc(-c2ccc(Cl)cc2)n[nH]1,-11.9,1.3,2.7,3.2,·,·
Cc1ccc(CNc2nc(-c3cccnc3)nc3ccccc23)cc1,56.9*,1.7,8.0,56.1*,·,·
COc1cccc(CNC(=O)C2CSC3(C)CCC(=O)N23)c1 (centres undefined),2.8,-1.6,3.1,2.2,·,·
Cc1ccc(NC(=O)C2CCN(c3ncnc4sc(C)c(C)c34)CC2)cc1S(=O)(=O)N(C)C,-1.6,5.0,22.2*,-7.7,7.5,2.4
CC(C)C(=O)NC(c1ccccc1)c1cc([N+](=O)[O-])c2cccnc2c1O (centres undefined),4.6,7.7,20.1*,2.6,9.9,4.3
Cc1noc(C)c1NC(=O)N(C)C[C@@H]1Oc2ccc(NS(=O)(=O)c3c(C)noc3C)cc2C(=O)N([C@H](C)CO)C[C@H]1C,1.8,-5.5,-13.4,-0.4,·,·
